# Source: PubChem BioAssay (Johns Hopkins Ion Channel Center)
# In the library only some 3.5% were active in any assay of this set; here they are far more common.
# ANO1 activ – TMEM16A chloride channel activators or potentiators, primary screen, cell-based, HTS; 340,000 compounds, 0.3% hits; B-score at 10 µM; AID 623877, 2012; HEK293 TMEM16A/YFP-H148Q/I152L, iodide quench fluorescence; hits give low values; Anoctamin-1 (Mus musculus), Q8BHY3;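 active means fluorescence-ratio B-score plate-corrected deviation score at least 3 library SD below zero, with starting fluorescence score within 5 deviations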;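 further: channel opened by trigger with iodide after compound preincubation; score built on the fluorescence ratio of max minus min over baseline; more negative score means more quench and so TMEM16A activation or potentiation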
# ANO1 block – TMEM16A chloride channel inhibitors, primary screen, cell-based, HTS; HEK293 TMEM16A/YFP iodide influx fluorescence, ionomycin; normalized B-score (activity score, 25-100; higher = stronger inhibition) at 10 µM; AID 588511, 2011; Anoctamin-1 (Mus musculus), Q8BHY3; 310,000 compounds, 1.2% hits;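 active means ratio plate-corrected score three or more library SD toward inhibition, starting fluorescence score within five deviations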;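 further: score derived from kinetic fluorescence span divided by baseline fluorescence per well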
# KCNK9 block – KCNK9 potassium channel inhibitors, primary screen, HEK293 cells, thallium flux | Potassium channel subfamily K member 9 (Homo sapiens), Q9NPC2 | FluxOR thallium flux fluorescence; hits give low values | B-score at 10 µM | 310,000 compounds, 1.2% hits | AID 488922, 2010;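 active means ratio B-score over 3 SD below the library mean, with starting fluorescence within 5 SD of its mean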;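 further: negative B-score means less thallium flux so channel inhibition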
# Kir21 block – inhibitors of mouse Kir2.1 inward-rectifier potassium channel; HEK293-Kir2.1, FluxOR thallium flux fluorescence; hits give low values; B-score at 10 µM; 310,000 compounds, 0.85% hits; AID 1672, 2009;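 active means fluorescence ratio B-score at or below minus 3 SD of library scores, with starting-brightness B-score within 2 SD, cut at about -4.2 in these data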;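 further: channel flux triggered by added potassium and thallium sulfate stimulus; B-score of peak minus minimum fluorescence over baseline after thallium stimulus; more negative B-score means stronger Kir2.1 block with less thallium influx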
# Target sequence (P35561 whole entry, looked up): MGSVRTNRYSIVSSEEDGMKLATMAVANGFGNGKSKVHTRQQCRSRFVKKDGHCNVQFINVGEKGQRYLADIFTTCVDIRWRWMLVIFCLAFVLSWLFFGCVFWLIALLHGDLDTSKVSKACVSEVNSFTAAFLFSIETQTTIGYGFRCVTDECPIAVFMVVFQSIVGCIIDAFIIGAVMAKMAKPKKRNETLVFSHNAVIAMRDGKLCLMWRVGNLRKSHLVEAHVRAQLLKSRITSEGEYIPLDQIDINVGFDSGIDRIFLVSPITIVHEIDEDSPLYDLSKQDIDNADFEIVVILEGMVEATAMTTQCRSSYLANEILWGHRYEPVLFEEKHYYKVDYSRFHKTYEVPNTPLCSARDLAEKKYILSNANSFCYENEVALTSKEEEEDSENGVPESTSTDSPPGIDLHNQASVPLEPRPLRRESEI
# KCNK3 block – human KCNK3 channel inhibitors, primary screen, CHO cells, FluxOR thallium flux, B-score; Potassium channel subfamily K member 3 (Homo sapiens), O14649; FluxOR fluorescence; hits give low values; B-score at 10 µM; 340,000 compounds, 0.84% hits; AID 602410, 2012;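 active means B-score under library mean minus 4 SD, starting fluorescence ratio at most library mean plus 5 SD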;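 further: more negative B-score means stronger inhibition of thallium flux through KCNK3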
# TMEM16A reconf – TMEM16A chloride channel inhibitors, confirmation, cell-based, re-confirmation. shares compounds with ANO1 block. HEK293 TMEM16A/YFP-H148Q, iodide quench fluorescence; ionomycin added to raise cell calcium. inhibition, % at 10 µM. 2,300 compounds, 39% hits. AID 652189, 2013;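 active means mean duplicate percent inhibition, scaled so buffer wells are 0 and the reference blocker 100, over three buffer SD above buffer mean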
# HEK293 Ca mobil – calcium mobilization in TMEM16A/YFP HEK293 cells, confirmation, counter-screen for TMEM16A inhibitor project; shares compounds with ANO1 block; Fluo4 calcium mobilization; calcium response (% of ionomycin), % at 10 µM; 2,300 compounds, 2% hits; AID 652231, 2013;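 active means duplicate-averaged calcium signal over 20% of the ionomycin maximum, relative to buffer baseline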;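 further: each well's signal is peak minus trough fluorescence divided by its pre-addition baseline; 0% = buffer wells and 100% = ionomycin wells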
# Parental YFP cnt – iodide YFP quench changes in parental YFP-HEK293, counter-screen for TMEM16A inhibitor project, cell-based | shares compounds with ANO1 block | ionomycin | YFP ratio F(max-min)/F0 at 10 µM | 2,300 tested, under 10 active;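 active means yellow fluorescent protein signal ratio exceeding the buffer control mean by over 5 SD of those controls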;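 further: ratio is mean of duplicate wells from kinetic YFP trace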
# ClC-1 rat inh – ClC-1 chloride channel inhibition, selectivity assay for TMEM16A inhibitor project, cell-based, voltage-dependent ClC-1; shares compounds with ANO1 block; CHO ClC-1-YFP, iodide influx fluorescence quench; iodide control reads 0, buffer control 100; 2,300 tested, under 10 active; ratio percent, % at 10 µM;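 active means duplicate-mean ratio percent above the mean of iodide-only control wells, which defines zero, plus 5 of their SD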;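 further: higher percent means stronger block of ClC-1 iodide influx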
# An asterisk follows results filed as active; i = inactive; . = no result given.
SMILES,ANO1 activ,ANO1 block,KCNK9 block,Kir21 block,KCNK3 block,TMEM16A reconf,HEK293 Ca mobil,Parental YFP cnt,ClC-1 rat inh
Clc1c(Cl)c(Cl)c2n[nH]nc2c1Cl,i,100*,i,-1.3,i,44%*,i,-0.85,-16
CCCCSc1nnc2c(n1)[nH]c1ccccc12,i,25*,i,-0.67,i,i,i,-1.2,-10
O=C(CSc1nc2ccccc2c(=O)n1-c1ccccc1Cl)NC1CCS(=O)(=O)C1 (stereo not drawn),i,.,.,.,i,.,.,.,.
Clc1ccccc1N1CCN(Cc2ccco2)CC1,i,i,i,0.8,i,.,.,.,.
Cc1ccc(NC(=S)NCc2cccs2)cc1,i,i,i,0.5,i,.,.,.,.
O=C(Nc1ccc2c(c1)OCO2)C1CCN(Cc2cnn(-c3ccccc3)c2-n2cccc2)CC1,i,100*,i,2.1,i,i,i,-1.1,-11
CCC(=O)N/N=C/c1ccc(OS(=O)(=O)c2ccccc2)cc1,i,i,i,-0.29,i,.,.,.,.
Cc1cc(N2CCOCC2)cc(C)[n+]1[O-],i,25*,i,0.27,i,i,i,-0.95,-10
CCC(C)Oc1nc(C)cc(C)c1S(=O)(=O)c1ccccc1C (stereo not drawn),i,100*,i,-0.25,i,i,i,-0.62,-13
Cc1nc2ccccn2c1-c1csc(NCc2ccco2)n1,i,25*,i,1.8,i,i,i,-0.96,-8
Cc1ccc(NS(=O)(=O)c2sc3ccc(Cl)cc3c2C)cc1,i,100*,i,-0.05,i,i,i,-0.98,-7
O=C(CCC(=O)c1cccs1)OCc1nc2ccccc2s1,i,i,i,1.1,i,.,.,.,.
CCS(=O)(=O)Nc1cccc(C2=NN(S(=O)(=O)c3ccccc3)C(c3cccs3)C2)c1 (stereo not drawn),i,i,i,3.2,i,i,i,-0.86,-20
COc1cccc2c1OC[C@@H](CO)[C@H]2N(C)C(=O)Nc1ccc(Cl)cc1Cl,i,i,i,1,i,i,i,-1.1,-11
CCc1c(C)c(C#N)c2[nH]c3ccccc3n2c1=S,i,100*,i,-0.45,i,34%*,i,-0.85,-21
O=c1cc(C(F)(F)F)[nH]c2ccc(OC(F)(F)F)cc12,i,100*,i,0.13,i,43%*,i,-0.87,-21
CCc1ccc(NC(=O)CCc2ccc(CC)o2)cc1,i,i,i,0.41,i,.,.,.,.
CCOc1ccc(Cl)cc1S(=O)(=O)N1CCC(C(=O)NCc2ccncc2)CC1,i,i,i,-0.16,i,.,.,.,.
CCn1c(SCC(=O)Nc2nc(-c3ccccc3)cs2)nnc1-c1ccccc1O,i,100*,i,-0.29,i,36%*,i,-0.83,-3
Nc1nc(-c2ccccc2)c(-c2ccccc2)n1N,i,i,i,0.09,i,i,i,-1.2,-10
Fc1cccc(Cl)c1-c1nnc2ccc3ccccc3n12,i,25*,i,-2.1,i,i,i,-0.9,-10
CC1(C)C(CO)=CC(=O)C2=C1SCC(=O)N2,i,100*,i,-0.08,i,i,i,-1.1,2
COc1ccc2nc(NC(=O)Cn3cnc4ccccc4c3=O)sc2c1,i,i,i,2.9,i,.,.,.,.
CC(C)Cc1csc(NC(=O)c2ccc(Br)cc2)c1C(=O)O,i,100*,i,0.06,i,i,i,-1.2,-14
CS(=O)(=O)N(CC(=O)N1CCCC1)Cc1ccc(Cl)cc1,i,i,i,-0.93,i,.,.,.,.
SMILES,ANO1 activ,ANO1 block,KCNK9 block,Kir21 block,KCNK3 block,TMEM16A reconf,HEK293 Ca mobil,Parental YFP cnt,ClC-1 rat inh
CCCCn1nc(CC(=O)NCCN(CC)CC)c2ccccc2c1=O,i,i,i,0.48,i,.,.,.,.
Cc1cc(C)c(C#N)c(SCc2ccccc2)n1,i,25*,i,-0.46,i,i,i,-1.1,-10
Clc1ccc(Cn2c(-c3cccnc3Cl)nc3ccccc32)c(Cl)c1,i,i,i,0.78,i,.,.,.,.
O=C(CCc1ccccc1)c1c(O)cc(O)cc1O,i,100*,i,0.84,i,47%*,i,-0.97,-2
Cc1ncc(CN2CCCC(C(=O)Nc3ccc(-c4ccco4)cc3)C2)cn1 (stereo not drawn),i,i,i,1,i,.,.,.,.
CCOC(=O)Cc1csc(SCC(=O)NC2CCCC2)n1,i,.,.,.,i,.,.,.,.
C[C@@H](C(=O)Nc1ccc2ccccc2c1)[C@H]1C[C@]1(C)[C@H](NC(=O)c1cnccn1)c1ccccc1,i,i,i,0.11,i,i,i,-1.2,-9
CC(=O)C1C(c2cccc(F)c2)c2c(n[nH]c2C)CC1(C)O (stereo not drawn),i,i,i,-1.3,i,.,.,.,.
CC(=O)N(Cc1ccc(F)cc1)c1cccc(C)c1C,i,i,i,-3.9,i,.,.,.,.
COc1ccccc1-c1nnc2sc(-c3ccc(N(C)C)cc3)nn12,i,i,i,0.02,i,.,.,.,.
Cc1nc2c(cc(Oc3ccc(S(=O)(=O)N4CCOCC4)cn3)c3ccsc32)s1,i,25*,i,0.22,i,i,i,-1,-19
Cc1cccc(OCCSCc2nc3ccccc3[nH]2)c1,i,i,i,-2.2,i,.,.,.,.
Fc1ccc2nc(Nc3nc4c(F)cccc4s3)sc2c1,i,25*,i,1.4,i,25%*,i,-0.89,-13
O=C(c1ccco1)N1N=C(c2ccccc2)CC1c1ccc2nccnc2c1 (stereo not drawn),i,i,i,-0.39,i,.,.,.,.
CC1CCCC(NC(=O)C2CCN(S(=O)(=O)N3CCOCC3)CC2)C1C (stereo not drawn),i,25*,i,0.99,i,i,i,-0.88,-4
